Test systems include MST4; MTOR; MUSK; MYLK2; MYLK4; MYLK; MYO3A; MYO3B.
Common to all, as to details: n = 1
The subject of another assay is T1, MST2.
T1 construct: gene STK3

Another assay relates to T2, MST3.
T2 construct: gene STK24

Where [1] appears, read: concentration: 1 μM, replicates: in singlicate.

The structures appear in SMILES notation. Where two headings read alike, the source gives them in different places.
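Also: KINOMEscan kinase panel screen.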

For `CS(=O)(=O)c1ccc(-c2nc3n(c2-c2ccncc2)CCC3)cc1` [SKF-105942], the “%Inh” value with MST2 (setting [1]) is reported as 0%; with MST3 (setting [1]), 0%; in the assay on MST4 (setting [1]), 0%; in the assay on MTOR (setting [1]), 0%; in the assay on MUSK (setting [1]), 12%; in the assay with MYLK2 (setting [1]), 0%. The “%Inh” value was determined as 4% in the assay with MYLK4 (setting [1]), 17% in the assay on MYLK (setting [1]), 25% in the assay with MYO3A (setting [1]) and 77% with MYO3B (setting [1]).

In the case of `O=C(Nc1ccccc1)Nc1cccc(Oc2ccc3nccn3n2)c1`, the “%Inh” value in the assay with MST2 (setting [1]) was determined as 0%; in the assay with MST3 (setting [1]), 3%; in the assay with MST4 (setting [1]), 0%; with MTOR (setting [1]) it was 21%; in the assay on MUSK (setting [1]), 0%; with MYLK2 (setting [1]) it was 0%. Further, the “%Inh” value in the assay with MYLK4 (setting [1]), with MYLK (setting [1]), in the assay with MYO3A (setting [1]) and in the assay with MYO3B (setting [1]) was 0% each time.

As to `Cl.c1ccc(-c2n[nH]cc2-c2ccnc(-c3ccc(CN4CCOCC4)cc3)c2)nc1` [GW776245], the “%Inh” value is reported as 0% with MST2 (setting [1]); 0% in the assay with MST3 (setting [1]); 0% with MST4 (setting [1]); 42% in the assay on MTOR (setting [1]); 1% with MUSK (setting [1]); 10% in the assay with MYLK2 (setting [1]). Besides, the “%Inh” value turned out to be 0% with MYLK4 (setting [1]), 2% in the assay with MYLK (setting [1]), 0% in the assay on MYO3A (setting [1]) and 1% in the assay with MYO3B (setting [1]).

For the molecule `O=C(Nc1n[nH]c2nc(-c3nccs3)c(Br)cc12)C1CCCC1` [SB-742609], the “%Inh” value is listed as 0% in the assay on MST2 (setting [1]); 0% with MST3 (setting [1]); 6% with MST4 (setting [1]); 11% with MTOR (setting [1]); 31% in the assay on MUSK (setting [1]); 90% with MYLK2 (setting [1]). In addition, the “%Inh” value with MYLK4 (setting [1]) amounted to 27%; in the assay on MYLK (setting [1]) it was 0%; in the assay with MYO3A (setting [1]), 0%; in the assay on MYO3B (setting [1]), 0%.

Regarding `Cc1ccc(NC(=O)Nc2cccc(C(F)(F)F)c2)cc1` [GSK955403], the “%Inh” value in the assay with MST2 (1 µM) turned out to be 57%; in the assay on MST3 (1 µM), 16%; with MST4 (1 µM) it was 0%; in the assay with MTOR (1 µM) it was 0%; in the assay with MUSK (1 µM) it was 0%; with MYLK2 (1 µM), 22%. In addition, the “%Inh” value was 0% in the assay with MYLK4 (1 µM), 32% in the assay on MYLK (1 µM), 9% in the assay with MYO3A (1 µM) and 0% in the assay with MYO3B (1 µM).

As for `CC(C)(C)c1ccc(C(=O)Nc2cn3cc(-c4cccnc4)ccc3n2)cc1`, the “%Inh” value is recorded as 42% with MST2 (setting [1]); 38% with MST3 (setting [1]); 0% with MST4 (setting [1]); 11% with MTOR (setting [1]); 17% with MUSK (setting [1]); 53% in the assay on MYLK2 (setting [1]). The “%Inh” value in the assay on MYLK4 (setting [1]) was 11%; in the assay with MYLK (setting [1]), 28%; in the assay on MYO3A (setting [1]), 8%; in the assay with MYO3B (setting [1]) it was 22%.

As to `Cc1cccc(-c2cc(Nc3ccncc3)c3ccccc3n2)n1` [GSK223675], the “%Inh” value came to 6% with MST2 (setting [1]); 5% in the assay on MST3 (setting [1]); 0% in the assay with MST4 (setting [1]); 7% in the assay on MTOR (setting [1]); 1% in the assay with MUSK (setting [1]); 0% in the assay on MYLK2 (setting [1]). In addition, the “%Inh” value in the assay with MYLK4 (setting [1]) stood at 0%; in the assay with MYLK (setting [1]), 15%; in the assay with MYO3A (setting [1]), 17%; with MYO3B (setting [1]), 0%.

On to `Cn1ccc2ncnc(Oc3ccc(Nc4nc5ccccc5[nH]4)cc3)c21`, for which the “%Inh” value is 5% in the assay on MST2 (setting [1]); 0% with MST3 (setting [1]); 0% with MST4 (setting [1]); 0% with MTOR (setting [1]); 21% in the assay on MUSK (setting [1]); 0% in the assay on MYLK2 (setting [1]). Further, the “%Inh” value in the assay on MYLK4 (setting [1]), in the assay with MYLK (setting [1]), in the assay with MYO3A (setting [1]) and with MYO3B (setting [1]) was 0% throughout.

Turning to `COc1cc2nccc(Nc3ccc(NC(=O)c4ccc(C)cc4)c(O)c3)c2cc1OC.Cl` [GW440132], the “%Inh” value is 0% in the assay with MST2 (setting [1]); 0% in the assay with MST3 (setting [1]); 0% in the assay with MST4 (setting [1]); 4% in the assay with MTOR (setting [1]); 13% with MUSK (setting [1]); 4% in the assay with MYLK2 (setting [1]). Moreover, the “%Inh” value in the assay on MYLK4 (setting [1]) is listed as 0%; with MYLK (setting [1]), 11%; in the assay with MYO3A (setting [1]), 10%; in the assay with MYO3B (setting [1]) it was 0%.

As for `COc1cccc(-c2cc(-c3c[nH]nc3-c3ccccn3)ccn2)c1` [GW680338], the “%Inh” value in the assay with MST2 (setting [1]) is reported as 0%; with MST3 (setting [1]), 0%; in the assay with MST4 (setting [1]), 30%; with MTOR (setting [1]) it was 33%; in the assay on MUSK (setting [1]) it was 0%; with MYLK2 (setting [1]) it was 0%. In addition, the “%Inh” value in the assay with MYLK4 (setting [1]) worked out at 9%; in the assay with MYLK (setting [1]) it was 0%; in the assay with MYO3A (setting [1]), 8%; with MYO3B (setting [1]), 3%.

As for `Cl.O=C(Nc1cccc(-c2nn3ncccc3c2-c2ccnc(Nc3cccnc3)n2)c1)c1c(F)cccc1F` [GSK312879], the “%Inh” value with MST2 (setting [1]) was found to be 19%; in the assay on MST3 (setting [1]), 0%; in the assay with MST4 (setting [1]), 0%; with MTOR (setting [1]), 15%; in the assay on MUSK (setting [1]), 23%; with MYLK2 (setting [1]), 13%. Moreover, the “%Inh” value with MYLK4 (setting [1]) worked out at 1%; with MYLK (setting [1]), 2%; in the assay with MYO3A (setting [1]), 0%; with MYO3B (setting [1]) it was 0%.

For `Cn1ccc2ncnc(Oc3cccc(C(=O)Nc4ccccc4)c3)c21`, the “%Inh” value in the assay with MST2 (setting [1]) stood at 13%; in the assay with MST3 (setting [1]), 20%; in the assay with MST4 (setting [1]), 7%; with MTOR (setting [1]), 0%; in the assay on MUSK (setting [1]) it was 0%; with MYLK2 (setting [1]), 0%. For the same molecule, the “%Inh” value worked out at 4% in the assay with MYLK4 (setting [1]), 0% in the assay with MYLK (setting [1]), 0% in the assay on MYO3A (setting [1]) and 4% in the assay with MYO3B (setting [1]).

Take `COc1ccc(C2=C(Nc3cccc(C(=O)O)c3)C(=O)NC2=O)cc1` [SB-390765]: the “%Inh” value in the assay with MST2 (setting [1]) is on record as 0%; with MST3 (setting [1]), 9%; in the assay on MST4 (setting [1]), 16%; in the assay with MTOR (setting [1]) it was 0%; in the assay on MUSK (setting [1]), 9%; with MYLK2 (setting [1]), 0%. Also, the “%Inh” value with MYLK4 (setting [1]) is 0%; in the assay on MYLK (setting [1]), 14%; in the assay on MYO3A (setting [1]), 12%; with MYO3B (setting [1]), 0%.

As to `Cc1c(Cn2ccn3c(=O)cc(N4CCOCC4)nc23)cccc1C(F)(F)F` [GSK2289044], the “%Inh” value in the assay on MST2 (setting [1]) came out at 0%; in the assay on MST3 (setting [1]) it was 0%; in the assay on MST4 (setting [1]) it was 0%; in the assay on MTOR (setting [1]) it was 15%; with MUSK (setting [1]), 17%; in the assay with MYLK2 (setting [1]) it was 0%. Moreover, the “%Inh” value in the assay on MYLK4 (setting [1]) turned out to be 0%; in the assay with MYLK (setting [1]), 16%; in the assay with MYO3A (setting [1]) it was 12%; with MYO3B (setting [1]) it was 2%.

`Cn1ccc2ncnc(Oc3ccc(NC(=O)Nc4ccccc4)cc3)c21`: the “%Inh” value is recorded as 0% with MST2 (setting [1]); 0% in the assay with MST3 (setting [1]); 0% with MST4 (setting [1]); 16% in the assay with MTOR (setting [1]); 14% in the assay on MUSK (setting [1]); 2% in the assay with MYLK2 (setting [1]). In addition, the “%Inh” value came to 0% in the assay with MYLK4 (setting [1]), 3% in the assay with MYLK (setting [1]), 5% with MYO3A (setting [1]) and 28% with MYO3B (setting [1]).

For `Fc1cccc(COc2nnc(-c3ccc4c(c3)CCO4)o2)c1`, the “%Inh” value in the assay with MST2 (setting [1]) was determined as 0%; with MST3 (setting [1]), 25%; in the assay on MST4 (setting [1]), 0%; in the assay on MTOR (setting [1]) it was 3%; in the assay on MUSK (setting [1]) it was 3%; in the assay with MYLK2 (setting [1]), 0%. The “%Inh” value in the assay with MYLK4 (setting [1]) was found to be 4%; in the assay with MYLK (setting [1]), 0%; with MYO3A (setting [1]), 0%; with MYO3B (setting [1]), 5%.

On to `Clc1cc(Cl)cc(Nc2ccnc(Nc3cc(Cl)cc(Cl)c3)n2)c1` [GSK175726], for which the “%Inh” value in the assay with MST2 (setting [1]) turned out to be 20%; in the assay on MST3 (setting [1]), 9%; with MST4 (setting [1]) it was 0%; with MTOR (setting [1]), 18%; with MUSK (setting [1]) it was 2%; with MYLK2 (setting [1]) it was 11%. Further, the “%Inh” value in the assay on MYLK4 (setting [1]) stood at 13%; in the assay with MYLK (setting [1]), 21%; in the assay with MYO3A (setting [1]), 10%; with MYO3B (setting [1]), 3%.

As to `CC(C)(C)c1ccc(C(=O)Nc2cn3cc(Cl)ccc3n2)cc1`, the “%Inh” value in the assay on MST2 (setting [1]) was 0%; with MST3 (setting [1]), 0%; with MST4 (setting [1]), 0%; in the assay on MTOR (setting [1]) it was 31%; in the assay with MUSK (setting [1]), 0%; in the assay with MYLK2 (setting [1]), 0%. Also, the “%Inh” value in the assay with MYLK4 (setting [1]) is recorded as 0%; with MYLK (setting [1]), 9%; with MYO3A (setting [1]), 7%; in the assay on MYO3B (setting [1]), 0%.

Source of the values: article PMC5540273 (PLoS ONE, 2017).
